# Assay results reported in PubChem BioAssay AID504850 (National Center for Advancing Translational Sciences (NCATS), 2011).
# Screen size: about 2,300 compounds; about 1,200 (52%) were called active. Another 34% or so got no clear call; they are omitted. The set was probably picked from earlier hits. Some of the results follow. Unmarked numbers belong to inactive results. Calls follow the shape of the dose curve; as a rule, active = well fitted inhibition curve with a large enough effect; inconclusive = small, poorly fitted or top-dose-only effect, or effect the other way; inactive = no such curve, though single readings can be large or run the other way. Square brackets hold non-standard residues; d marks the D form. Peptide text beside a SMILES is read from it. * marks the point of attachment. ξ: configuration not given here. ξF = NC(Cc1ccccc1)C(=O)O; Cbz = O=C(OCc1ccccc1)*
# Assay: Confirmation screen for delayed death inhibitors of the malarial parasite plastid, 48 hour incubation; also: nearly all actives have a fitted effect of over 65% in size
# Conditions: P. falciparum-infected erythrocytes, luciferase growth; series mostly up to 28.7 µM; activity change, negative = inhibition: at the top concentration
# How it was run: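 Single-generation (48 h, 37 C) exposure of integrated firefly luciferase-reporter P. falciparum in red cells, 0.1% parasitemia at 2% hematocrit, Albumax-supplemented RPMI. Falling luciferase signal marks parasite growth inhibition.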
# % is scaled to controls: 0 for no effect and ±100 for the full control effect; potency is read from the fitted curve at half-maximal effect.
SMILES,Potency,"activity change, negative = inhibition"
Cc1ccccc1-n1nc2c(c1NC(=O)C1CCCC1)CS(=O)(=O)C2,–,-20.1%
Cc1cc(=O)n2nc(N3CCCC(C(=O)NCc4ccc(Cl)cc4)C3)sc2n1 (stereo not drawn),12.6 µM (active),–
O=C(/C=C/c1ccncc1)c1ccc(NC(=O)c2ccccc2F)cc1,12.6 µM (active),–
O=C1c2cc(F)ccc2-n2c1nc1ccccc1c2=O,0.178 µM (active),–
O=C(Nc1ccccc1)N1CCC(O)(c2cccc(C(F)(F)F)c2)CC1,11.2 µM (active),–
CCOC(=O)c1c(S(=O)(=O)NCC(=O)N2CCN(c3ccccc3OC)CC2)c(C)n(C)c1C,12.6 µM (active),–
CCOc1ccc(NC(=O)CC2C(=O)N(c3ccccc3)C(=O)N2CCOC)cc1 (stereo not drawn),–,-1.36%
CCOc1cc(/C=C2/C(=O)ON=C2C)ccc1OCc1ccccc1,–,-1.49%
NC(=O)C1CCN(c2nc(C3CC3)nc3c2nnn3Cc2ccccc2Cl)CC1,4.47 µM (active),–
CC(C)(C)c1cc(C(=O)NNc2cccc(Cl)c2)n(Cc2ccccc2)n1,12.6 µM (active),–
CCOC(=O)c1c(S(=O)(=O)NCC(=O)Nc2cccc(C)c2C)c(C)n(C)c1C,–,-28.7%
CC(Oc1ccc(Br)cc1)C(=O)N1CCN(c2ccccn2)CC1 (stereo not drawn),15.8 µM (active),–
CCN1CCCC1CNC(=O)c1ccc2c(c1)N(Cc1ccccc1F)C(=O)c1ccccc1S2(=O)=O (stereo not drawn),5.01 µM (active),–
CCOC(=O)CNC(=O)C(Cc1ccccc1)NC(=O)OCc1ccccc1 (stereo not drawn) (Cbz-[ξF]-Gly-OEt),–,-0.99%
Cc1cc(C(C)(C)C)cc(C)c1CCNC(=O)c1ccc[n+]([O-])c1,14.1 µM (active),–
CCOC(=O)CC(Nc1nc(N2CCOCC2)nc(N2CCOCC2)n1)c1ccccc1Cl (stereo not drawn),6.31 µM (active),–
COc1ccc(C(=O)NC(=S)N(C)C2CCCCC2)cc1,–,-90.4%
COc1ccc(Cl)cc1NC(=O)C(C)NC(c1ccccc1)c1ccccc1 (stereo not drawn),8.91 µM (active),–
S=c1[nH]nc(COc2ccccc2)n1/N=C/C(Cl)=C/c1ccccc1,14.1 µM (active),–
CCN(C(=O)c1cc2c(=O)n3ccccc3nc2n1CCCOC)C1CCCCC1,12.6 µM (active),–
COc1ccccc1NC(=O)Cn1cnc2sc(C(=O)Nc3ccc(OC)c(OC)c3)c(C)c2c1=O,12.6 µM (active),–
O=C(CCCN1C(=O)/C(=C\c2cccs2)SC1=S)Nc1ccc(O)cc1,11.2 µM (active),–
O=C(CCl)Nc1cccc2ncccc12,4.47 µM (active),–
Cc1ncc(CO)c(/C=N/NC(=S)Nc2ccc(F)cc2)c1O,12.6 µM (active),–

SMILES,Potency,"activity change, negative = inhibition"
CCOc1ccc(C2C3=C(Nc4nc(N)[nH]c(=O)c42)c2ccccc2C3=O)cc1 (stereo not drawn),14.1 µM (active),–
CCCOc1ccccc1/C=C1\SC(N2CCCCC2)=NC1=O,11.2 µM (active),–
CC1=C(C(=O)NC2CC(C)(C)Cc3c2cnn3-c2ccc(C)cc2)OCCO1 (stereo not drawn),12.6 µM (active),–
O=C(O)c1nn(CCSc2ccccc2F)c(=O)c2ccccc12,–,-22.8%
Cc1cc(C)c(OCC(O)CNC(C)(C)C)c(C)c1 (stereo not drawn),11.2 µM (active),–
OC1CCN(c2c3c(nc4cc(-c5ccc(Cl)cc5)nn24)CCC3)CC1,7.08 µM (active),–
COc1cccc2sc(Nc3nnc(-c4ccccc4Cl)o3)nc12,12.6 µM (active),–
O=C(Nc1ccc(N2CCN(C(=O)c3ccccc3)CC2)cc1)c1ccc([N+](=O)[O-])o1,5.01 µM (active),–
CCCN(CCC)S(=O)(=O)c1ccc(C(=O)NCc2ccco2)cc1,12.6 µM (active),–
CCOCCCNC(=S)N1CCN(c2nc(-c3ccccc3)cs2)CC1,11.2 µM (active),–
COc1ccc(/C=C/C(=O)c2ccc(NS(=O)(=O)c3ccc(C)cc3)cc2)cc1O,7.94 µM (active),–
CC(C)NC(=O)c1onc(CSc2ccc(C(C)C)cc2)c1C(=O)O,–,-21.4%
CC1CCCC(NC(=O)c2cc(-c3ccncc3)nc3ccccc23)C1C (stereo not drawn),11.2 µM (active),–
COc1ccc(S(=O)(=O)N/N=C(/C)c2ccco2)cc1,–,-6.45%
COc1ccc(-c2cc(CNC(=O)CCl)on2)cc1,1.58 µM (active),–
CC(C)Cc1ccc(CN2CCCC(NC(=O)CCn3cnnn3)C2)cc1 (stereo not drawn),–,-7.89%
COc1ccc(CNC(=O)C[C@H]2C(=O)N(C3CCCCC3)C[C@@H]2Cc2ccccc2)cc1,11.2 µM (active),–
O=S(=O)(c1ccc(F)cc1)N1CCN(c2nc(-c3ccc(F)cc3)cs2)CC1,14.1 µM (active),–
Cc1ccc2c(c1)c1c3n2CCN(C(=O)CCl)C3CCC1 (stereo not drawn),12.6 µM (active),–
CCC(=O)Nc1cccc(C(=O)/C=C/c2cc(Br)ccc2OC)c1,10 µM (active),–
Cc1cnc(CNC(=O)c2ccc3oc(Cc4ccccc4)nc3c2)[nH]1,15.8 µM (active),–
Cc1ccc(-c2cc(=O)c3ccc(F)cc3[nH]2)cc1,5.01 µM (active),–
Cc1ccnc(NCc2ccc(Cl)cc2)c1,–,18%
CCOc1ccccc1CNC(=O)CN1C(=O)CSc2ccc(S(=O)(=O)N3CCOCC3)cc21,10 µM (active),–

SMILES,Potency,"activity change, negative = inhibition"
CCc1ccc(OCCNC(=O)c2ccccc2SCc2ccccc2)cc1,14.1 µM (active),–
COc1ccc2[nH]cc(CCCN3C(=O)c4ccccc4C3=O)c2c1,–,-25.1%
O=C(NNc1c2ccccc2nc2ccccc12)C(O)c1ccccc1 (stereo not drawn),12.6 µM (active),–
COc1ccc(/C=N/NC(=O)c2cc(-c3ccccc3)nc3ccccc23)cc1O,–,-17.6%
COc1ccc(S(=O)(=O)N2CCc3ccccc32)cc1C(=O)Nc1cccnc1,12.6 µM (active),–
Cn1c(=O)c2c([nH]c(=O)n2C)n(C)c1=O,–,-0.358%
CCCCN1/C(=C/c2cccc[n+]2C)Sc2cc(NC(C)=O)ccc21,3.16 µM (active),–
COc1ccc([C@@]2(C(C)C)ON(c3ccccc3C(F)(F)F)C2=O)cc1,1.12 µM (active),–
O=C1Nc2ccccc2/C1=C/C(=O)c1cccs1,–,-23.8%
Cc1ccc(-c2nc(CSc3nc4ccccc4c(=O)n3CCO)cs2)cc1,–,-13.4%
CN(c1ccccc1)S(=O)(=O)c1ccc(NC(=O)c2nc(S(C)(=O)=O)ncc2Cl)cc1,–,-6.44%
C[C@@H]1CCC2[C@@H](C)[C@@H](O)O[C@@H]3O[C@@]4(C)CC[C@@H]1[C@@]23OO4 (stereo partly drawn),0.0251 µM (active),–
O=C(CSc1nc2cc([N+](=O)[O-])ccc2n1-c1ccccc1)NCc1ccc2c(c1)OCO2,11.2 µM (active),–
CC(C)C[C@H](NC(=O)c1nc[nH]c1C(=O)N(C)Cc1ccccc1)C(=O)OC(C)(C)C,11.2 µM (active),–
Cc1ccc(OCCSCc2nnc(NC(=O)Nc3cccc(Cl)c3)s2)cc1,2.82 µM (active),–
COc1cc(C(=O)/C=C/c2cccnc2)ccc1O,12.6 µM (active),–
O=C(NC1CC1)C1=C[C@@H](C2CCCCC2)C[C@@H](OCc2ccc(CO)cc2)O1,12.6 µM (active),–
Cc1ccc(CN(Cc2ccccn2)C(=O)Nc2ccc(C)c(C)c2)cc1,14.1 µM (active),–
CCC(=O)NC(=S)Nc1ccc(NC(=O)c2ccc(C)c([N+](=O)[O-])c2)cc1,14.1 µM (active),–
CC(=O)Nc1cccc(Oc2ncnc3scc(-c4ccc(C(C)C)cc4)c23)c1,11.2 µM (active),–
CC1(C)CCSC(/C=C/c2ccccc2)=N1,7.94 µM (active),–
O=[N+]([O-])c1ccc(Sc2cccc3cccnc23)c([N+](=O)[O-])c1,4.47 µM (active),–
CC1CCCN(c2ccc(F)cc2N)C1 (stereo not drawn),14.1 µM (active),–
CC(=O)Nc1nc2ccccc2n1Cc1ccc(C)cc1,6.31 µM (active),–

SMILES,Potency,"activity change, negative = inhibition"
CCCCCCCCC[n+]1cccc2c3ccccc3ccc21,0.398 µM (active),–
Cc1ccc(NC(=O)CN(C)C(=O)c2cccc(S(=O)(=O)NCc3ccco3)c2)cc1,–,-19.7%
Cc1ccc(C(=O)NCCn2ccc3ccccc32)cc1[N+](=O)[O-],–,20.4%
Cc1onc(-c2c(F)cccc2Cl)c1C(=O)N1CCCCC1,–,-20.1%
COc1ccc(Nc2cccc(Cl)c2)c(C(=O)O)c1,–,-15.3%
CCn1c(=O)cc(C(=O)OC)sc1=Nc1ccc(F)c(F)c1,–,-21.8%
O=C(Nc1nnc(SCC(=O)N2CCCC2)s1)C1CC(=O)N(c2ccc(F)cc2)C1 (stereo not drawn),11.2 µM (active),–
O=C(N/N=C(\CC(=O)c1cccs1)C(F)(F)F)c1ccncc1,–,-11.5%
CCC(C)NC(=O)c1cc(Cl)c(NC(=O)C2=C(C)OCCS2)cc1OC (stereo not drawn),11.2 µM (active),–
CN(C)S(=O)(=O)c1cc(NC(=O)c2cc(=O)c3ccccc3o2)ccc1Cl,11.2 µM (active),–
CCN(CC)S(=O)(=O)c1ccc(C2=NOC3(C2)N(C)c2ccccc2C3(C)C)cc1 (stereo not drawn),12.6 µM (active),–
Cc1c(C(=O)N2CCN(c3ccc([N+](=O)[O-])cc3)CC2)sc2ncn(CC(=O)N3CCOCC3)c(=O)c12,12.6 µM (active),–
Cc1ccccc1NC(=O)Cc1nnc(SCC(=O)NC2CCCCC2)n1C,–,-9.87%
CSC1=NC(C)(C)C=C(/C=C/c2c(Cl)cccc2Cl)N1,10 µM (active),–
O=C(C[n+]1cc(Br)cc2ccccc21)c1ccccc1,10 µM (active),–
COC(=O)CC1C(=O)NCCN1C(=S)Nc1ccc(F)cc1 (stereo not drawn),14.1 µM (active),–
C=CCC1(O)C(=O)N2C(=C1C(=O)OCC)c1ccc3ccccc3c1CC2(C)C (stereo not drawn),11.2 µM (active),–
COc1ccc(NC2=C(NC(C)=O)C(=O)c3ccccc3C2=O)cc1,7.08 µM (active),–
CCc1ccc(NC(=O)CN(c2cc(C)cc(C)c2)S(=O)(=O)c2c(C)[nH]c(=O)[nH]c2=O)cc1,12.6 µM (active),–
CC(C)NC(=O)c1onc(CSc2cccc3ccccc23)c1C(=O)O,–,-31.7%
CCn1cc(C(=O)O)c(=O)c2cc(F)c(N/N=C/c3ccccc3)cc21,12.6 µM (active),–
